We go through 45 compounds from PubChem BioAssay AID2685 (National Center for Advancing Translational Sciences (NCATS), 2010).

Screen size: about 320,000 compounds; about 2,100 (0.66%) were called active. Roughly 53% stayed inconclusive and do not appear here. Calls follow the shape of the dose curve; as a rule, active = well fitted inhibition curve with a large enough effect in the signal ratio, with a control signal flat (not every such curve was filed as active); inconclusive = small, poorly fitted or top-dose-only effect, or effect the other way, or a change in a side signal; inactive = flat fitted curve, though single readings scatter; the % refers to the signal ratio. Only a selection was taken, and actives are over-represented in it overall.
Potency is read from the fitted curve at half-maximal effect.

The nature of this assay: qHTS Assay for Lipid Storage Modulators in Drosophila S3 Cells.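 As to cell number change: cells counted by Cell Tracker Red CMTPX staining in the red channel.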 As to lipid storage change, negative = inhibition: % is scaled to controls: 0 for no effect and ±100 for the full control effect. To be noted: BODIPY lipid droplet fluorescence, 18-24 h, cells fed with added oleic acid; cell number change: measured here: cell count max response; series mostly up to 46.1 µM; lipid storage change, negative = inhibition: at the top concentration. Summed up:
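Drosophila S3 cells loaded with oleic acid (400 uM, as added) and compounds at several concentrations; lipid droplets imaged by 488-nm laser-scanning cytometry, 500–530 nm intensity and object ratio to cell channel. Percent activity normalized to 20 uM Triacsin C.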
(In general: In qHTS, concentration-response curves come from the screen itself.)
In the case of `CCOC(=O)Cc1csc(SCC(=O)Nc2ccc(C)cc2F)n1`, the “lipid storage change, negative = inhibition” value was 31.2% (inactive) and the cell number change is -11%.
Take `Cc1ccc(CSc2nc3ccccc3c(=O)n2C)cc1`: the Potency is 16.4 µM (active) and the cell number change is 10.9%.
Take `CNC(=S)Nc1ccccc1-c1ccccc1`: the “lipid storage change, negative = inhibition” value was -7.51% (inactive) and the cell number change was 1.9%.
As for `Cc1ccc(C(=O)N2CCC3(CC2)Oc2ccc(F)cc2C(=O)C32CC(c3ccccc3)=NO2)s1` (stereo not given), the “lipid storage change, negative = inhibition” value is 11.6% (inactive) and the cell number change is 11.1%.
Consider `COc1cc(C(=O)OCC(=O)N2CCCCC2C)cc(NC(=O)c2cccs2)c1OC` (stereo not given), for which the “lipid storage change, negative = inhibition” value was 2.46% (inactive) and the cell number change was 7.36%.
For the compound `Cc1ccc(NC(=O)c2ccc(Cl)c(NC(=O)c3cccs3)c2)cc1`, the Potency was 25.9 µM (active) and the cell number change is 17.6%.
With `CCCn1c(C)cc(C(=O)COc2ccc(S(=O)(=O)N(CC)CC)cc2[N+](=O)[O-])c1C`, the Potency is 25.9 µM (active) and the cell number change was -12.5%.
For the compound `CNC(=S)N(Cc1cc2ccc(OC)cc2[nH]c1=O)CC1CCCO1` (stereo not given), the “lipid storage change, negative = inhibition” value is -12.6% (inactive) and the cell number change was -8.74%.
As to `Cc1onc(-c2ccccc2Cl)c1C(=O)Nc1ccccc1`, the “lipid storage change, negative = inhibition” value was 9.8% (inactive) and the cell number change was 6.9%.
`NC(=O)NCCCC(=O)O`: the “lipid storage change, negative = inhibition” value was -6.78% (inactive) and the cell number change turned out to be -16.4%.
On to `C=CCn1c(SCC(N)=O)nc2sc3c(c2c1=O)CCC3`, for which the compound was called inactive and the cell number change was -3.38%.
`CC1(C)CC(=O)N(c2ccccc2)C1(C)O` (stereo not given): the Potency is 0.164 µM (active) and the cell number change is 6.8%.
As for `CCC1Sc2ccc(S(=O)(=O)CCC(=O)NCc3ccc(C)o3)cc2NC1=O` (stereo not given), the call was inactive and the cell number change is -1.81%.
For the compound `CN(C)S(=O)(=O)Nc1ccccc1F`, the “lipid storage change, negative = inhibition” value is -12.4% (inactive) and the cell number change was -0.564%.
On to `O=C(Nc1nnc(SCC(=O)N2CCOCC2)s1)c1ccccc1`, for which the outcome was inactive.
As for `O=C1Nc2ncccc2OC1CCCl` (stereo not given), the “lipid storage change, negative = inhibition” value is 10.4% (inactive) and the cell number change was determined as 11.9%.
As for `CCOC(=O)C1(Cc2cccc(Cl)c2)CCCN(C(=O)c2cc(C)n(C)n2)C1` (stereo not given), the “lipid storage change, negative = inhibition” value is -16% (inactive) and the cell number change was determined as 17.5%.
For `CCOc1ccc(C(=O)NCC(=O)OCc2ccc(F)cc2Cl)cc1`, the “lipid storage change, negative = inhibition” value was 8.58% (inactive) and the cell number change is 13.4%.
For the compound `CC(=O)c1ccc(OC(C)C)c(CN2CCCCC2)c1`, the “lipid storage change, negative = inhibition” value was -11.4% (inactive) and the cell number change amounted to -4.17%.
On to `Cc1ccc(C(=O)NNC(=O)CSc2nnc3c(n2)[nH]c2ccc(F)cc23)cc1`, for which the “lipid storage change, negative = inhibition” value is 3.4% (inactive) and the cell number change was 6.2%.
Turning to `COc1ccc(N(CC(=O)NCc2ccccc2OC)S(=O)(=O)c2c(C)nn(C)c2C)cc1`, the lipid storage change, negative = inhibition was 22.2% [at 9.22 µM] (inactive).
For the compound `O=C(CNC(c1ccccc1)c1ccccc1)NCc1ccccc1Cl`, the “lipid storage change, negative = inhibition” value is -4.84% (inactive) and the cell number change is 11.7%.
As for `COc1cc(OC)c(NC(=O)CCNS(=O)(=O)c2cc(Br)cnc2N)cc1Cl`, the compound was classed as inactive.
In the case of `COc1cc(-n2c(=O)c3ccccc3n(CC(=O)c3ccc(Br)cc3)c2=O)cc(OC)c1OC`, the “lipid storage change, negative = inhibition” value was -0.64% (inactive) and the cell number change is 7.89%.
Regarding `CC(=O)C1=C(O)C(=O)N(CCO)C1c1ccccc1` (stereo not given), the “lipid storage change, negative = inhibition” value was -9.46% (inactive) and the cell number change was 1.42%.
With `COC(=O)c1cc(OC)c(OC)cc1NC(=S)NC(=O)c1ccco1`, the Potency is 18.4 µM (active) and the cell number change was -15.6%.
In the case of `COc1ccc(-c2cc(C(=O)c3c(N)n(C)c(=O)n(C)c3=O)c3ccccc3n2)cc1`, the “lipid storage change, negative = inhibition” value was 15.1% (inactive) and the cell number change was found to be 0.639%.
Consider `COc1ccc2[nH]c(=O)c(CN(C(=O)C3CCCO3)c3ccc(C)cc3)cc2c1` (stereo not given), for which the “lipid storage change, negative = inhibition” value was 22.5% (inactive) and the cell number change turned out to be -16.8%.
As to `CC(C)NC(=O)c1cc2c(C(F)(F)F)nn(C)c2s1`, the outcome was inactive and the cell number change worked out at -21.4%.
In the case of `COC(=O)CN(c1cccc(C(C)=O)c1)S(C)(=O)=O`, the “lipid storage change, negative = inhibition” value is 8.86% (inactive) and the cell number change is -12.6%.
With `N#CCCNC(=O)Cn1c(COc2ccc(Cl)cc2)nc2ccccc21`, the “lipid storage change, negative = inhibition” value is 15% (inactive) and the cell number change is 6.47%.
For `CCN1C(=O)[C@H]2[C@@H](c3ccc(-c4ccccc4)cc3)N3CCCC[C@@]3(C(=O)OC)[C@H]2C1=O`, the “lipid storage change, negative = inhibition” value was 13.3% (inactive).
As for `CCc1cc(C(=O)N2CCCC(CCC(=O)N3CCN(c4ccccn4)CC3)C2)no1` (stereo not given), the “lipid storage change, negative = inhibition” value is -10% (inactive) and the cell number change was -4.75%.
Take `O=C(O)c1cccnc1C(=O)O`: the “lipid storage change, negative = inhibition” value was 2.1% (inactive) and the cell number change is -2.7%.
With `O=C(NCCCN=C1NS(=O)(=O)c2ccccc21)c1ccc(S(=O)(=O)N2CCCCC2)cc1`, the Potency is 8.2 µM (active) and the cell number change was -7.55%.
On to `CCOC(=O)Cn1cnc2scc(-c3ccc(C)c(C)c3)c2c1=O`, for which the call was inactive and the cell number change was 4.4%.
Take `CC(=O)C1=C(O)C(=O)N(Cc2ccccc2)C1c1ccccc1F` (stereo not given): the Potency is 18.4 µM (active) and the cell number change is -6.03%.
Take `O=C(CNc1ccc2ccccc2c1)N/N=C/c1ccc([N+](=O)[O-])o1`: the “lipid storage change, negative = inhibition” value is 26.8% (inactive).
Take `CC(C)CCN(C(=S)Nc1cccc(C(F)(F)F)c1)C(C)c1ccccn1` (stereo not given): the Potency is 32.6 µM (active) and the cell number change is -20.3%.
On to `CCC(C)C1NC(=S)N(Cc2ccccc2)C1=O` (stereo not given), for which the “lipid storage change, negative = inhibition” value was 4.29% (inactive) and the cell number change was -14.7%.
Turning to `Cc1cc(C)c(-c2cc(C(=O)Nc3cc(C)ccc3C)[nH]n2)c(O)c1`, the “lipid storage change, negative = inhibition” value is -1.74% (inactive) and the cell number change is 2.08%.
On to `CCOc1c(Br)cc(CNc2ccc(N3CCOCC3)cc2)cc1OC`, for which the “lipid storage change, negative = inhibition” value is -18.5% (inactive) and the cell number change is -20.8%.
`Cc1ccc(NNC(N)=S)cc1Cl`: the “lipid storage change, negative = inhibition” value is 10.3% (inactive) and the cell number change is 18.1%.
As to `Cc1ccc(NC(=O)COC(=O)CCc2ccc(S(=O)(=O)N3CCOCC3)cc2)c(C)c1`, the “lipid storage change, negative = inhibition” value was 7.65% (inactive) and the cell number change amounted to 16.8%.
Take `O=C(CCn1nnc2ccccc21)OCC(=O)c1ccc([N+](=O)[O-])cc1`: the Potency is 0.731 µM (active) and the cell number change amounted to 5.65%.
